Experiment [1] concerns the target Dual specificity protein kinase CLK3 (Homo sapiens) (UniProt P49761). The settings on record: at 1 µM.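 Further: each value is the mean inhibition of CLK3.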
Experiment [2] concerns the target Dual specificity tyrosine-phosphorylation-regulated kinase 1A (Homo sapiens) (UniProt Q13627). The settings on record: at 0.1 µM.
Experiment [3] shares this target. The following applies: at 1 µM.
The target in experiment [4] is Dual specificity tyrosine-phosphorylation-regulated kinase 1B (Homo sapiens) (UniProt Q9Y463). The settings on record: at 0.1 µM.
Chain of Dual specificity tyrosine-phosphorylation-regulated kinase 1B (Homo sapiens) (Q9Y463 whole entry, looked up): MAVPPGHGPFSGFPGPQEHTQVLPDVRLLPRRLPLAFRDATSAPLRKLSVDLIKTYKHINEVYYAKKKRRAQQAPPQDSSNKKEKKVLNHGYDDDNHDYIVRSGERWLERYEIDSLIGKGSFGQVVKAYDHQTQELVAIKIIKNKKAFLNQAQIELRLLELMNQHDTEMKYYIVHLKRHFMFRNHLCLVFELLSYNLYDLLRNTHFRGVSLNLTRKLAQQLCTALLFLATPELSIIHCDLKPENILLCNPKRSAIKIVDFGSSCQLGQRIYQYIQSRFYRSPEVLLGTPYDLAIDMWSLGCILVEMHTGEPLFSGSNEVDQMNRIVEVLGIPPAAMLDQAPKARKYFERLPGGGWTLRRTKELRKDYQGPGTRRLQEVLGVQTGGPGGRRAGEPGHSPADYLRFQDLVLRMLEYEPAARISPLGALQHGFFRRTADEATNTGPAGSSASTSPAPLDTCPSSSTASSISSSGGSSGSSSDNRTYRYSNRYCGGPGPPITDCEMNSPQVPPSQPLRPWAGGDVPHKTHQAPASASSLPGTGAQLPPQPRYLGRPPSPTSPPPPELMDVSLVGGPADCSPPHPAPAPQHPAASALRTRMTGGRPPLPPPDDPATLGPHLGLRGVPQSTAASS
Experiment [5] has the same target. The following applies: at 1 µM.
In experiment [6] the target is T1, Dual specificity tyrosine-phosphorylation-regulated kinase 2 (Homo sapiens) (UniProt Q92630).
T1 sequence (whole entry): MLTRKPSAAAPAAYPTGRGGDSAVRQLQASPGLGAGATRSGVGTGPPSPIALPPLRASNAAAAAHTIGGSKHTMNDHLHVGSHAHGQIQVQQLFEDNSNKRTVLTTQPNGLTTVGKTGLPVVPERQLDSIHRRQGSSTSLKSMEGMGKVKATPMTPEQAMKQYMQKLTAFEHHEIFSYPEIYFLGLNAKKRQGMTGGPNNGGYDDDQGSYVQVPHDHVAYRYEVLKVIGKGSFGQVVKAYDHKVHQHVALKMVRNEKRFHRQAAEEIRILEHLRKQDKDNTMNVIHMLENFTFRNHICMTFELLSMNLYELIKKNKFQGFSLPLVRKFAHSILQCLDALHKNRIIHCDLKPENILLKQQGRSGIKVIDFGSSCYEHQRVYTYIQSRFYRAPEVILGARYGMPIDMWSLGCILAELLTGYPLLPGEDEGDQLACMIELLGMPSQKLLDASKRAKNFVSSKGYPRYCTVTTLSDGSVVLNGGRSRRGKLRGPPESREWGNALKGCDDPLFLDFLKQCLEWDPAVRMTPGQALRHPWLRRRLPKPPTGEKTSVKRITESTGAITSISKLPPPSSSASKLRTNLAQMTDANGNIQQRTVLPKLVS
The following applies: at 0.1 µM.

The target in experiment [7] is T1, Dual specificity tyrosine-phosphorylation-regulated kinase 2 (Homo sapiens). The following applies: at 1 µM.
Experiment [8] has as its target Glycogen synthase kinase-3 alpha (Homo sapiens) (UniProt P49840). The settings on record: at 0.1 µM.
The target is the same in experiment [9]. The following applies: at 1 µM.
For experiment [10], the target named is Glycogen synthase kinase-3 beta (Homo sapiens) (UniProt P49841). The settings on record: at 0.1 µM.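 Further: values are mean percent inhibition of GSK3B activity, from the GSK Published Kinase Inhibitor Set (PKIS) screening dataset.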
Chain of Glycogen synthase kinase-3 beta (Homo sapiens) (P49841 whole entry, looked up): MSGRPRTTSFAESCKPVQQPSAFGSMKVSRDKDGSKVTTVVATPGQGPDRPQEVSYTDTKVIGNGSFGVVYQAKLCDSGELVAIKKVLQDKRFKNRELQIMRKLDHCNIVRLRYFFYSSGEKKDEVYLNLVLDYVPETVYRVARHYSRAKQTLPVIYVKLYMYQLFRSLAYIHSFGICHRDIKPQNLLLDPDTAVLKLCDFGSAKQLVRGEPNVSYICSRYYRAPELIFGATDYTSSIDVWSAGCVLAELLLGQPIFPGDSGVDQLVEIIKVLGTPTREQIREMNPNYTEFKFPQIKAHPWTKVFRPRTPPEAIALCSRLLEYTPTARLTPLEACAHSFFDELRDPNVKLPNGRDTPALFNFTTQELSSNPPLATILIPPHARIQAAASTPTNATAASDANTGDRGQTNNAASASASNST

Usually inhibition stands for the change of the read-out against control, counted positive when it falls.

Where “and” joins values, the source holds several entries; their conditions need not be identical. Equal entries are not always repeated.

Chain of Dual specificity protein kinase CLK3 (Homo sapiens) (P49761 whole entry, looked up): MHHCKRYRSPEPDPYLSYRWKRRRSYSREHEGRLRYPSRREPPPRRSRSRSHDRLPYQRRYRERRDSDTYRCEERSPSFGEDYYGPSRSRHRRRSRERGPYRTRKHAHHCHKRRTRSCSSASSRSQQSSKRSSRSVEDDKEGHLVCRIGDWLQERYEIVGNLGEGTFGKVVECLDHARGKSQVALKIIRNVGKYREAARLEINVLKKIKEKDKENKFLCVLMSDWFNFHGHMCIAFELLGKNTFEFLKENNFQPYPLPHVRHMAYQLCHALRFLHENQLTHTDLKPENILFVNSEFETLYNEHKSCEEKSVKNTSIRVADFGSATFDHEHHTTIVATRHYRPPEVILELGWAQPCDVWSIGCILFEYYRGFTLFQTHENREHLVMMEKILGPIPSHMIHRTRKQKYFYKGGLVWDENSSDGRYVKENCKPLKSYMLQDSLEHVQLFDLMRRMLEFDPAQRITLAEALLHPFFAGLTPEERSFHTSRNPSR
Chain of Glycogen synthase kinase-3 alpha (Homo sapiens) (P49840 2-483 limits assumed): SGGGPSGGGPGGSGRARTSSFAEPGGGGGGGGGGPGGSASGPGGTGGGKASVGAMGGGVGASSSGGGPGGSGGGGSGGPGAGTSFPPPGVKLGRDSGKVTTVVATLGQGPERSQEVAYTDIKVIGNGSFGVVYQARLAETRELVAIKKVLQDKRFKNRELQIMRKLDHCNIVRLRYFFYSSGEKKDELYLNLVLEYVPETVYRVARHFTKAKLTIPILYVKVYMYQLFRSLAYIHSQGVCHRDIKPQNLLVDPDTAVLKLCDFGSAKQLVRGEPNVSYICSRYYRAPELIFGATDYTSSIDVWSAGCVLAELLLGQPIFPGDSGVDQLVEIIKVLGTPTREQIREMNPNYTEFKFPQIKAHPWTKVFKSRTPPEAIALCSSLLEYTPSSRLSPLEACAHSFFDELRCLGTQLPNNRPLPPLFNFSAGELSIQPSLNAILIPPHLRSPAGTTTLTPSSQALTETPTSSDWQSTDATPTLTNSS

With `COc1ccc(Nc2ncc(-c3ccccc3)o2)cc1OC`, the inhibition in experiment [1] is 5.65%; in experiment [2], 8.15%; in experiment [3] it was 12%; in [4] it was 9%; in experiment [5], 10.9%; in experiment [6], 0.67%. In addition, the inhibition was determined as 2.48% in experiment [7], 8.4% in experiment [8], 38.4% in [9] and 7.94% in [10].

Consider `CCS(=O)(=O)c1ccc(OC)c(Nc2ncc(-c3cccc(C(C)=O)c3)o2)c1`, for which the inhibition in experiment [1] was 5.96%; in experiment [2] it was 6.12%; in experiment [3], 35.4%; in [4] it was 4.09%; in [5], 33.2%; in experiment [6], 2.2%. The inhibition came to 5.6% in experiment [7], 3.75% in experiment [8], 11.3% in experiment [9] and 4.38% in experiment [10].

With `FC(F)(F)CNc1nccc(-c2cnn3ncccc23)n1`, the inhibition was 2.91% in experiment [1]; 14.6% in experiment [2]; 60.1% in experiment [3]; 16.1% in experiment [4]; 59% in experiment [5]; 2.04% in [6]. In addition, the inhibition is 14.3% in [7], 3.64% in [8], 7.01% in [9] and 2.33% in experiment [10].

On to `CCn1c(-c2nonc2N)nc2cncc(C(=O)NCCNC)c21`, for which the inhibition in [1] is 9.74%; in experiment [2] it was 20.8%; in experiment [3] it was 72.4%; in [4] it was 9.71%; in experiment [5] it was 54.7%; in [6] it was 7.99%. The inhibition in experiment [7] was 37.2%; in experiment [8], 10.2%; in experiment [9] it was 49.7%; in [10] it was 6.83%.

For `NS(=O)(=O)c1ccc(N/N=C2\C(=O)Nc3cccc(CCc4ccncc4)c32)cc1`, the inhibition in experiment [1] was 1.36%; in [2], 1.69%; in experiment [3] it was 4.28%; in experiment [4], 1.6%; in experiment [5], 6.1%; in [6], -0.67%. In addition, the inhibition in [7] was -1.25%; in experiment [8] it was 49.5%; in [9], 68%; in experiment [10], 34.1%.

For `CN1CCC(C(=O)Nc2n[nH]c3nc(-c4ccc(O)cc4)c(Br)cc23)CC1`, the inhibition in experiment [1] was 3.67% and 4.52%; in experiment [2], 9.4% and 10.2%; in experiment [3] it was 43.4% and 51.8%; in [4] it was 29.6% and 27.7%; in experiment [5], 66.8% and 67%; in experiment [6] it was 6.68% and 6.28%. For the same compound, the inhibition in experiment [7] was 33.7% and 34%; in experiment [8], 78.2% and 80.5%; in [9], 83.2% and 81.7%.

On to `NC(=O)c1ccc2c(-c3ccnc(NCCCO)n3)c(-c3ccc(F)cc3)nn2c1`, for which the inhibition in [1] is 2.71%; in [2], 7.25%; in experiment [3], 8.12%; in experiment [4] it was 5.14%; in [5], 5.25%; in [6] it was 3.28%. The inhibition came to 5.26% in experiment [7], 3.74% in experiment [8], 19.6% in experiment [9] and 7.03% in experiment [10].

`CCS(=O)(=O)c1ccc(OC)c(Nc2ncc(-c3cccc(F)c3)o2)c1`: the inhibition worked out at 12.1% in [1]; 4.83% in [2]; 26% in experiment [3]; 0.76% in experiment [4]; 12.2% in [5]; 5.21% in experiment [6]. The inhibition was found to be 13.7% in experiment [7], 2.67% in experiment [8], 5.61% in experiment [9] and 2.72% in [10].

Consider `N#Cc1cccc(Nc2ncc(-c3ccccc3)o2)c1`, for which the inhibition in experiment [1] is 1.97%; in experiment [2], 1.47%; in experiment [3], 5.95%; in experiment [4] it was -0.09%; in experiment [5] it was 3.53%; in [6], 0.71%. The inhibition turned out to be 2.45% in experiment [7], 5.76% in [8], 25.6% in experiment [9] and 2.85% in [10].

With `COc1cccc(Nc2nccc(-c3cnn4ncccc34)n2)c1`, the inhibition in [1] turned out to be 65.3%; in experiment [2], 77.4%; in [3], 88.3%; in [4] it was 81.5%; in [5], 90%; in [6] it was 5.88%. The inhibition was 37.6% in [7], 60.7% in experiment [8], 79.5% in experiment [9] and 59.7% in [10].

With `O=C(O[C@H]1CN[C@H](C#Cc2cc3ncnc(Nc4ccc(OCc5cccc(F)c5)c(Cl)c4)c3s2)C1)N1CCOCC1`, the inhibition in experiment [1] was 2.04%; in [2], 2.71%; in experiment [3] it was 6.81%; in experiment [4] it was -1.11%; in experiment [5], -0.95%; in [6] it was 3.84%. Moreover, the inhibition worked out at 3.68% in experiment [7], 3.45% in experiment [8], 4.35% in experiment [9] and 2.75% in experiment [10].

Turning to `c1cnn2ncc(-c3ccnc(NCCCN4CCOCC4)n3)c2c1`, the inhibition in experiment [1] came out at 0.72%; in experiment [2], 6.3%; in [3] it was 33.9%; in [4], 6.84%; in [5], 40.3%; in experiment [6], 1.99%. Moreover, the inhibition turned out to be 5.39% in experiment [7], 2.46% in experiment [8], 13.1% in experiment [9] and 1.44% in experiment [10].

As to `COc1ccc2ncn(-c3cc(O[C@H](C)c4ccccc4C(F)(F)F)c(C(N)=O)s3)c2c1`, the inhibition in experiment [1] was 0.85%; in experiment [2], 0.11%; in [3], 2.44%; in experiment [4] it was 0.37%; in [5], 1.63%; in experiment [6], -0.29%. Moreover, the inhibition in experiment [7] was 1.33%; in experiment [8], -0.19%; in experiment [9], 4.58%; in experiment [10], -0.14%.

For the compound `CNC(=O)c1ncccc1Nc1nc(Nc2cc3c(cc2OC)CCCN3C(=O)CN(C)C)nc2[nH]ccc12`, the inhibition in experiment [1] was found to be 4.34%; in experiment [2] it was 3.21%; in [3] it was 12.5%; in experiment [4], 0.36%; in experiment [5], 8.48%; in experiment [6], 3.42%. The inhibition in experiment [7] was 8.03%; in [8] it was 7.2%; in [9], 15.6%; in [10], 6.12%.

As to `CS(=O)(=O)Nc1ccc(-c2cc(-c3ccccc3)cc(C(N)=O)c2N)cc1`, the inhibition in experiment [1] is -0.57%; in experiment [2], 0.57%; in experiment [3], 4.13%; in experiment [4], 0.32%; in experiment [5], 1.12%; in experiment [6], 0.61%. For the same compound, the inhibition was found to be 2.18% in experiment [7], 1.48% in [8], 3.56% in experiment [9] and 0.94% in [10].

As to `Nc1nonc1-c1nc2cnccc2n1C1CC1`, the inhibition in experiment [1] is 2.54% and -2.2%; in [2], 22% and 20.1%; in [3] it was 65.5% and 61.9%; in experiment [4] it was 13.7% and 10.7%; in experiment [5], 55.7% and 52.9%; in experiment [6], 4.16% and 3.22%. Moreover, the inhibition was 19.6% and 19.7% in experiment [7]; 25% and 21.2% in experiment [8]; 70.2% and 63.7% in [9]; 21.5% and 17.6% in experiment [10].

These data come from ChEMBL document CHEMBL1961873, “Compounds: GSK PKIS; Assays: Nanosyn kinase panel” (2012).
